RE007 growth inh: less growth of the S. pombe RE007 Vpr strain; AID 651644; Potency, µM (doses to about 92.2 µM), inactives show top-dose activity change, negative = less growth, most hits filed as inhibitors; 360,000 tested, 0.21% active; S. pombe RE007 Vpr strain, BacTiter-Glo ATP luminescence, 24 h; active means well fitted falling curve with a large enough effect; inconclusive means small, poorly fitted or top-dose-only effect; inactive means no such curve, though single readings can be large or run the other way; further: nearly all actives have a fitted effect of over 50% in size
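Fission yeast strain RE007, carrying one chromosomally integrated HIV-1 vpr copy, was seeded at OD 0.01 in PMG+AL medium with 23 nL pinned compound. After 24 h at 30 °C and 99% humidity, viability was read by BacTiter-Glo luminescence.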
Sm TGR block: S. mansoni TGR enzyme inhibition; Q962Y6; purified TGR, DTNB reduction, TNB absorbance 405 nm; Potency, µM (doses to about 114 µM), inactives show top-dose activity change, negative = inhibition, hits mostly inhibitors; 360,000 tested, 3% active; AID 485364; further: nearly all actives have a fitted effect of over 60% in size
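First, TGR (20 nM dispensed) and NADPH were mixed with compound. Second, a 15 min room-temperature incubation followed. Third, further NADPH and then DTNB were added to start the reaction. Finally, TNB absorbance was monitored kinetically.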
AmpC detergent: AmpC beta-lactamase inhibition with detergent present | AmpC hydrolysis of nitrocefin, absorbance 480 nm, 0.01% Triton | Potency, µM (series often up to 114 µM), without a hit: at the top dose activity change, negative = inhibition, actives largely listed as inhibitors | 370,000 tested, 0.041% active | AID 485294;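 further: 0% = no-compound wells and -100% = no-enzyme wells; nearly all actives have a fitted effect of over 25% in size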
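20 mM phosphate pH 7.0 + 0.01% (detergent screen) or 0.0001% Triton X-100; 5.3 nM AmpC reagent; cpd preinc 15 min RT; nitrocefin (800 uM stock) to start; A480 q20 s × 4 min; Activity was normalised to no-enzyme and no-compound control wells.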
FBPA Giardia inh: blocks Giardia fructose-bisphosphate aldolase activity; A8B2U2; purified Giardia FBPA; Potency, µM (highest dose often 59.6 µM), without a hit: at the top dose activity, negative = inhibition, actives largely listed as inhibitors; 290,000 tested, 0.71% active; further: nearly all actives have a fitted effect of over 55% in size
Target sequence (A8B2U2 whole entry, looked up): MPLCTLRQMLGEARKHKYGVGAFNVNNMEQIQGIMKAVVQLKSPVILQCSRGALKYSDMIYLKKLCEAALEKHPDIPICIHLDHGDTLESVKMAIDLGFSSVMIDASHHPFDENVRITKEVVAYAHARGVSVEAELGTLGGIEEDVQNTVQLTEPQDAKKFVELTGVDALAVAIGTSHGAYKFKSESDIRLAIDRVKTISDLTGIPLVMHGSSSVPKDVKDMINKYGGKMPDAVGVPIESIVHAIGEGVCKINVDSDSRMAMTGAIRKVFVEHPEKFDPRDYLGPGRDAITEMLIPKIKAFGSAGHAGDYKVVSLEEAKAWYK
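Giardia FBPA (40 nM reagent) was preincubated 10 min at RT with compound (up to 57.5 uM final), then substrate plus GAPDH/TPI/NAD/arsenate coupling system with diaphorase/resazurin was added; resorufin fluorescence (525/598 nm) was read after 20 min.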
AmpC no deterg: AmpC beta-lactamase inhibition without detergent. P00811. AmpC nitrocefin hydrolysis, absorbance 480 nm, 0.0001% Triton. Potency, µM (titrated, usually from 57.1 µM), for inactives: at the highest dose activity change, negative = inhibition, hits mostly inhibitors. 330,000 tested, 0.52% active. AID 485341;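 further: plate controls were no compound for no effect and no enzyme for full effect; nearly all actives have a fitted effect of over 20% in size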
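20 mM phosphate pH 7.0 + 0.01% (detergent screen) or 0.0001% Triton X-100; 5.3 nM AmpC reagent; cpd preinc 15 min RT; nitrocefin (800 uM stock) to start; A480 q20 s × 4 min; Activity was normalised to no-enzyme and no-compound control wells.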
An asterisk follows results filed as active; u = inconclusive; x = no result given. An excerpt weighted towards active compounds, which were near 3.4% of everything screened. Unless noted, the call rests on the fitted dose curve; in most records, active means well fitted curve in the direction sought with a large enough effect; inconclusive means small, poorly fitted or top-dose-only effect, or another doubt; inactive means no such curve, though single readings can be large; an effect the other way counts as inactive or inconclusive. Unless noted, on the % scale 0 is the no-effect control and ±100 the full control effect; potency means the concentration at half of the fitted maximal effect.

SMILES | RE007 growth inh | Sm TGR block | AmpC detergent | FBPA Giardia inh | AmpC no deterg
CC1=CC2/C=C(\C)CCC(O)C(O)/C=C/C(=O)C23C(=O)NC(CC(C)C)C3C1C (centres undefined) | 7% | 4µM* | 6% | 1% | 126%
COCC(=O)Nc1cc(C)cn(Cc2ccc(F)cc2)c1=O | -1% | -32% | -16% | 4% | 0%
Cc1ccc(-c2ccc(/C=N/NC(=O)Cc3nnc(N)s3)o2)cc1Cl | -2% | 4% | -10% | -7% | -26%
Cc1cc(C)n2nc(SCC(=O)c3ccc[nH]3)nc2n1 | -10% | 32µM* | -15% | -10% | -6%
CN(C)c1c(F)cc(-c2nn[nH]n2)cc1F | 7% | 15% | -5% | 3% | -18%
COc1ccc(C2/C=C\CN(CC3CC3)CC(=O)N2Cc2ccc(F)cc2)cc1 (centres undefined) | -9% | -31% | 3% | 5% | 56%
Clc1cccc(Cl)c1-c1nnc2ccc(N3CCOCC3)nn12 | 17% | -7% | 2% | 5% | 0.5µM*
COc1ccc(N2CCN(C(=O)c3ccc4c(c3)NC(=O)C(CSCc3cccc(F)c3)N4)CC2)cc1 (centres undefined) | x | 45µM* | -4% | x | -4%
COc1ccc(OC)c2sc(NC(=O)c3cccc(N4C(=O)CCC4=O)c3)nc12 | -16% | -24% | -3% | x | -3%
COc1ccc(NC(=O)Cc2ccccc2)cn1 | 28% | -2% | 1% | 2% | -16%
O=C(Cc1cnn(-c2ccccc2)c1)c1ccc(O)c(O)c1O | 19% | u | 0% | 3.5µM* | -55%
COc1ccc(/C=C2\C(=O)ON=C2c2cccc([N+](=O)[O-])c2)cc1 | x | 11µM* | 3% | -9% | -49%
COc1ccccc1N1C(=O)NC(=O)/C(=C/c2ccc([N+](=O)[O-])s2)C1=O | -28% | 5.6µM* | -1% | u | -27%
COc1ccccc1N1C(=O)C(Cl)=C(Nc2ccccc2O)C1=O | -14% | 8.9µM* | 4% | -21% | -50%
O=C(/C=C/c1ccc(Br)o1)NCc1ccccc1 | -27% | x | -6% | -26% | -27%
CNC(=S)Nc1ccc2nc(C)oc2c1 | 2% | -3% | -1% | -5% | -19%
COc1ccc(/C=C(\NC(=O)c2ccccc2)C(=O)N/N=C/c2cccnc2)cc1 | 10% | 0% | -9% | 2% | 25%
Cc1ccc(/C=C/C2=C[C@]3(C)C[C@]2(C)[C@H](c2ccc(C)cc2)CC3=O)cc1 | x | x | x | 2% | x
C=CCn1cnc2scc(-c3ccc(CC)cc3)c2c1=O | 22% | 0% | 1% | 5% | x
Clc1ccccc1OCc1nnc(-c2ccccc2Br)o1 | u | 6% | -8% | 5% | -23%
Cc1c(C(=O)N(C)c2ccccc2Cl)cnn1-c1ccccc1 | 7% | -1% | u | 7% | 13%
O=C(COC(=O)c1ccc(-c2ccc([N+](=O)[O-])cc2)o1)NC(=O)NC12CC3CC(CC(C3)C1)C2 | 14% | -11% | 1% | -1% | -22%
CCN1CCN(C(c2ccccc2Cl)c2c(O)cc(C)n(Cc3ccco3)c2=O)CC1 (centres undefined) | x | 4µM* | -1% | x | x
CC(NC(=O)CCl)c1ccc(Cl)c(Cl)c1 (centres undefined) | 16% | 16µM* | u | 0% | -11%
Cc1ccc(S(=O)(=O)Nc2nc3ccccc3nc2NCc2ccc3c(c2)OCO3)cc1C | 15% | 2% | -6% | 3% | -19%
SMILES | RE007 growth inh | Sm TGR block | AmpC detergent | FBPA Giardia inh | AmpC no deterg
CCn1nnnc1NCc1cccn1C | -8% | 50µM* | u | -9% | -19%
COc1ccc(NC(=O)CSc2nc(-c3ccco3)cc(C(F)(F)F)n2)cc1OC | x | -1% | -3% | x | x
O=C(Cn1ccc(C(F)(F)F)n1)Nc1ccc(S(=O)(=O)NCc2ccco2)cc1 | -9% | 45µM* | -13% | -3% | -31%
CCN(CC)CCOc1cccc(C(C)C)c1 | 19% | 3% | u | -2% | -13%
CCCC(CCC)C(=O)Nc1cccc(-c2cn3cccnc3n2)c1 | x | 6% | 8% | x | x
CN=c1scc(C)n1/N=C/c1ccc(O)c(O)c1O | u | 22µM* | 6% | 3.2µM* | -37%
